Test results published in PubChem BioAssay (NCI).
The panel holds about 79,000 compounds, 15% with a hit somewhere; the sample as a whole holds those more often. Calls of active or inactive are those of the source. No stated cut-off is given here; in the data, active means growth inhibition above about 70%; inactive means the rest.

Legend:
[1] = NCI Yeast Anticancer Drug Screen. Data for the rad52 strain (AID 147);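 further: 0% = growth of vehicle-treated control cultures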; conditions: S. cerevisiae rad52 mutant growth inhibition, stronger effect = higher value
Summary of the method: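 Vehicle-treated cultures served as the reference for growth inhibition of compound-exposed yeast bearing a DNA repair mutation.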

[2] = NCI Yeast Anticancer Drug Screen. Data for the rad50EPP+ strain (AID 151);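 further: 0% = growth of vehicle-treated control cultures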; conditions: S. cerevisiae rad50 mutant strain, stronger effect = higher value
Summary of the method: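 In this screen, rad50EPP+ yeast were exposed to compounds. Growth inhibition was scored against vehicle-treated controls.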

[3] = NCI Yeast Anticancer Drug Screen. Data for the rad50 strain (AID 155);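 further: 0% = growth of vehicle-only cultures of the same strain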; conditions: S. cerevisiae rad50 strain growth inhibition, stronger effect = higher value
Summary of the method: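 Growth of the mutant yeast was measured after compound exposure and referenced to vehicle-treated cultures.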

[4] = NCI Yeast Anticancer Drug Screen. Data for the rad14 strain (AID 159);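 further: 0% = growth of vehicle-treated control cultures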; conditions: S. cerevisiae rad14 strain growth inhibition, stronger effect = higher value
Summary of the method: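 Here, inhibition of yeast growth was measured after compound exposure, using a strain with a genetic defect in DNA damage repair and vehicle-treated cultures as the reference.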

[5] = NCI Yeast Anticancer Drug Screen. Data for the sgs1 mgt1 strain (AID 161);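 further: 0% = growth of cultures given vehicle only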; conditions: S. cerevisiae sgs1 mgt1 strain, stronger effect = higher value
Summary of the method: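 Read-out: growth inhibition vs vehicle controls. Cells: mutant yeast strain deficient in DNA damage repair.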

[6] = NCI Yeast Anticancer Drug Screen. Data for the CLN2oe strain (AID 163);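 further: 0% = growth of vehicle-only control cultures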; conditions: S. cerevisiae CLN2oe strain, stronger effect = higher value
Summary of the method: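 Inhibition relative to vehicle-treated yeast is reported. Cells: strain with genetic alteration in cell-cycle control, grown with compound.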

[7] = NCI Yeast Anticancer Drug Screen. Data for the cln2 rad14 strain (AID 165);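 further: 0% = growth equal to vehicle treated cultures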; conditions: S. cerevisiae cln2 rad14 strain, stronger effect = higher value
Summary of the method: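 Each compound was tested on cln2 rad14 yeast. Inhibition of growth was calculated against vehicle-exposed controls.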

[8] = NCI Yeast Anticancer Drug Screen. Data for the bub3 strain (AID 167); conditions: S. cerevisiae bub3 mutant strain, stronger effect = higher value
Summary of the method: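 Whole-cell yeast assay. The mutant strain was incubated with compounds, and growth inhibition was determined by comparison with vehicle-treated cells.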

[9] = NCI Yeast Anticancer Drug Screen. Data for the mlh1 strain (AID 171);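 further: 0% = growth of vehicle-treated control cultures of the same strain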; conditions: S. cerevisiae mlh1 strain growth inhibition, stronger effect = higher value
Summary of the method: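 Vehicle-normalised growth inhibition of a repair- or checkpoint-altered yeast strain following compound treatment.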

[10] = NCI Yeast Anticancer Drug Screen. Data for the sgs1 strain (AID 173);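 further: 0% = growth of vehicle-only control cultures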; conditions: S. cerevisiae sgs1 mutant, stronger effect = higher value
Summary of the method: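 Screen format: yeast with repair or checkpoint alterations, compound exposure, growth read relative to vehicle.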

[11] = NCI Yeast Anticancer Drug Screen. Data for the mlh1 rad18 strain (AID 175); conditions: S. cerevisiae mlh1 rad18 strain growth inhibition, stronger effect = higher value
Summary of the method: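 Vehicle-treated cultures served as the reference for growth inhibition in a yeast strain carrying DNA damage repair alterations exposed to each compound.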

[12] = NCI Yeast Anticancer Drug Screen. Data for the rad18 strain (AID 177); conditions: S. cerevisiae rad18 mutant growth inhibition, stronger effect = higher value
Summary of the method: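 Test articles were incubated with altered yeast defective in DNA damage repair. Results are given as inhibition of growth versus vehicle.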

[13] = NCI Yeast Anticancer Drug Screen. Data for the wt1 strain (AID 149);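 further: 0% = growth of vehicle-treated wt1 cultures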; conditions: S. cerevisiae wt1 strain (SPY 50644) growth inhibition, stronger effect = higher value
Summary of the method: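 Measured: growth of wt1 yeast under compound versus vehicle treatment, reported as inhibition.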

[14] = NCI Yeast Anticancer Drug Screen. Data for the mec2-1 strain (AID 157); conditions: S. cerevisiae mec2-1 strain, stronger effect = higher value
Summary of the method: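 Vehicle-treated cultures served as reference for growth inhibition of compound-exposed mec2-1 yeast.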

[15] = NCI Yeast Anticancer Drug Screen. Data for the wt2 strain (AID 169);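 further: 0% = growth of vehicle-treated yeast cultures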; conditions: S. cerevisiae wt2 strain growth inhibition, stronger effect = higher value
Summary of the method: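 Inhibition of yeast growth was determined after compound treatment, normalised to controls receiving only vehicle.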

[16] = at 5.0 µM (retest, dose inferred, filed as 0.5)
[17] = at 50.0 µM (retest, dose inferred, filed as 5.0)

Measured: growth inhibition

COC(=O)c1n[nH]c(C)c1N=NN(C)CCC#N
inactive: [1]; at 1.2 µM 46% | [2]; at 1.2 µM 26% | [3]; at 1.2 µM 18% | [3]; [16] 69% | [4]; at 1.2 µM 1% | [4]; at 3.7 µM 11% | [5]; [16] -11% | [6]; at 1.2 µM -2% | [6]; at 3.7 µM -3% | [7]; [16] -41% | [8]; at 1.2 µM -21% | [8]; at 3.7 µM -16% | [8]; [16] -71% | [9]; at 1.2 µM 7% | [9]; at 3.7 µM 0% | [10]; at 1.2 µM 15% | [11]; [16] -49% | [12]; at 1.2 µM 16% | [12]; at 3.7 µM 68%
active: [1]; at 3.7 µM 91% | [1]; at 11.0 µM 97% | [1]; at 33.0 µM 98% | [1]; at 100.0 µM 99% | [2]; at 3.7 µM 77% | [2]; at 11.0 µM 95% | [2]; at 33.0 µM 97% | [2]; at 100.0 µM 99% | [3]; at 3.7 µM 81% | [3]; at 11.0 µM 96% | [3]; at 33.0 µM 98% | [3]; [17] 96% | [3]; at 50.0 µM 98.5% | [3]; at 100.0 µM 99% | [4]; at 11.0 µM 72% | [4]; at 33.0 µM 99% | [4]; at 100.0 µM 99% | [5]; [17] 96% | [5]; at 50.0 µM 98.8% | [6]; at 11.0 µM 95% | [6]; at 33.0 µM 99% | [6]; at 100.0 µM 99% | [7]; [17] 98% | [7]; at 50.0 µM 97.8% | [8]; at 11.0 µM 80% | [8]; at 33.0 µM 99% | [8]; [17] 97% | [8]; at 50.0 µM 99% | [8]; at 100.0 µM 98% | [9]; at 11.0 µM 98% | [9]; at 33.0 µM 99% | [9]; at 100.0 µM 99% | [10]; at 3.7 µM 70% | [10]; at 11.0 µM 99% | [10]; at 33.0 µM 99% | [10]; at 100.0 µM 99% | [11]; [17] 97% | [11]; at 50.0 µM 98.8% | [12]; at 11.0 µM 95% | [12]; at 33.0 µM 98% | [12]; at 100.0 µM 99%

C=Cc1cnc([N+](=O)[O-])n1C
inactive: [13]; at 1.2 µM 13% | [13]; at 3.7 µM 21% | [13]; at 11.0 µM 19% | [13]; at 33.0 µM 39% | [2]; at 1.2 µM -1% | [2]; at 3.7 µM 15% | [2]; at 11.0 µM 41% | [14]; at 1.2 µM 11% | [14]; at 3.7 µM 3% | [14]; [16] 0% | [14]; at 11.0 µM 26% | [5]; [16] 61% | [6]; at 1.2 µM -14% | [6]; at 3.7 µM 8% | [6]; at 11.0 µM 14% | [6]; at 33.0 µM 33% | [7]; [16] 39% | [8]; at 1.2 µM -5% | [8]; at 3.7 µM -2% | [8]; [16] 8% | [8]; at 11.0 µM -2% | [8]; at 33.0 µM 20% | [8]; [17] 69% | [15]; at 1.2 µM -31% | [15]; at 3.7 µM -43% | [15]; at 11.0 µM -34% | [15]; at 33.0 µM 63% | [9]; at 1.2 µM -4% | [9]; at 3.7 µM 7% | [9]; at 11.0 µM 18% | [9]; at 33.0 µM 44% | [10]; at 1.2 µM 22% | [10]; at 3.7 µM 51% | [10]; at 11.0 µM 69%
active: [13]; at 100.0 µM 85% | [2]; at 33.0 µM 82% | [2]; at 100.0 µM 91% | [14]; at 33.0 µM 87% | [14]; [17] 94% | [14]; at 50.0 µM 85.7% | [14]; at 100.0 µM 95% | [5]; [17] 95% | [5]; at 50.0 µM 83.1% | [6]; at 100.0 µM 86% | [7]; [17] 93% | [7]; at 50.0 µM 90.2% | [8]; at 50.0 µM 82.1% | [8]; at 100.0 µM 82% | [15]; at 100.0 µM 96% | [9]; at 100.0 µM 90% | [10]; at 33.0 µM 85% | [10]; at 100.0 µM 92% | [11]; [16] 79% | [11]; [17] 90% | [11]; at 50.0 µM 90.2% | [12]; at 1.2 µM 85% | [12]; at 3.7 µM 92% | [12]; at 11.0 µM 94% | [12]; at 33.0 µM 94% | [12]; at 100.0 µM 94%
